A number with no mark means an inactive call. Activity calls are given as the source filed them.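 The calls were made as follows: active = growth inhibition above 50% at the single 2 µM test dose, taken to imply half-maximal potency below 2 µM; inactive = the rest.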
Assay: antimalarial activity against Dd2 strain (AID 2302);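 also: 0% = DMSO untreated growth and 100% = chloroquine plus artemisinin killed control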
Conditions: P. falciparum Dd2 in RBCs, LDH growth readout, 72 h; at 2 µM; active compounds read high

SMILES | growth inhibition
O=C(/C=C/c1ccc(Cl)c(Cl)c1)NCCCCCN1CCC(NC(=O)Nc2ccc(Cl)c(C(F)(F)F)c2)CC1 | 19%
Cc1cc(CNCCCCCNCc2ccc(Cl)cc2)ccc1O | -1%
O=C(Nc1ccc(F)cc1)NC1CCN(c2ccnc3cc(Cl)ccc23)CC1 | 57% (active)
COc1cc(OC)c(NC(=O)C2c3ccccc3C(=O)N(C)C2c2cccs2)cc1Cl (stereo not given) | 52% (active)
Cc1[nH]cc(Br)c(=O)c1-c1ccc(Oc2ccccc2)cc1 | 96% (active)
COc1ccc2nccc([C@@H](O)CN3CCC(NCc4ccc5c(c4)NC(=O)C(C)(C)O5)CC3)c2c1 | 70% (active)
CCCN1CCN(c2cc(S(=O)(=O)Nc3ccc(C(=O)NCc4cccc(C(F)(F)F)c4)cc3)ccc2OC)CC1 | 8%
CC(C)CNCc1cccc(-c2cccc(CN(CCCN3CCN(C)CC3)C(=O)Nc3ccccc3)c2)c1 | 76% (active)
C=CCOC(=O)N1CCC(CNCc2cccc(-c3ccc(-c4nc5c(C)cccc5[nH]4)s3)c2)C1 (stereo not given) | 82% (active)
Cc1nc2ccc3ccc(CNc4ccc5c(c4)CN([C@H](CCC(=O)O)C(=O)O)C5=O)cc3c2c(=O)[nH]1 | 90% (active)
O=C(CN(c1cccc(C(F)(F)F)c1)S(=O)(=O)c1ccc(Cl)cc1)NCCC(c1ccccc1)c1ccccc1 | 50% (active)
CCOc1ccc(-c2nc(NC(=O)COc3ccc(OC)cc3)sc2C)cc1 | 87% (active)
CC(=O)Nc1csc(-c2cnc(/C=C(\C)C[C@@H]3OC[C@H](C[C@@H]4O[C@H]4[C@@H](C)[C@H](C)O)[C@@H](O)[C@H]3O)o2)c1 | 8%
NC(N)=NN=Cc1ccc2ccc3ccccc3c2c1 | 89% (active)
COc1cccc(C(=O)Nc2ccc(S(=O)(=O)c3cc4c(cc3OC)CCN(C)CC4)cc2)c1 | 3%
CCOc1ccc(-c2nonc2NC(=O)c2ccc(F)cc2)cc1OCC | 99% (active)
CC(C)CCNC(=O)C1Cc2c([nH]c3cc(Br)ccc23)C2(CCN(Cc3ccccc3)CC2)N1 (stereo not given) | 45%
c1ccc2ncc(CNCCCCCCCCNCc3cnc4ccccc4c3)cc2c1 | 4%
Cc1cc(N(C)C)nc(Nc2ccc(NC(=O)c3c(F)cccc3F)cc2)n1 | 45%
O=C(c1ccccc1F)N(Cc1ccc(Cl)cc1)c1ccccn1 | 58% (active)

SMILES | growth inhibition
N#Cc1ccc(C=Cc2nccc3c2[nH]c2ccccc23)cc1 | 28%
N#Cc1ccc(CN2CCCN(c3ccc(NC(=O)c4ccc(F)cc4)cc3)CC2)cc1 | 61% (active)
N#Cc1cccc(C(=O)Nc2cccc(-c3ccc(CN4CCCC4)cc3)c2)c1 | 42%
CN(C(=O)NCCc1ccccc1)C1CCN(CCCCCNC(=O)/C=C/c2ccc(Cl)c(Cl)c2)CC1 | 11%
COc1ccccc1-n1ccnc1SCC(=O)Nc1cc(C(F)(F)F)ccc1Cl | 97% (active)
O=C(O)/C=C/c1cccc(F)c1F | 1%
Cc1cc(N[C@@H](Cc2ccccc2)C(=O)NCc2cccc(F)c2)nc(NCCc2cccs2)n1 | 22%
CCc1ccc(CN2CCC(CNC(=O)c3cc(-c4ccccc4Cl)cs3)C2)cc1 (stereo not given) | 0%
COc1cccc(-c2ccc3c(-c4cccc(S(C)(=O)=O)c4)cnc(N)c3c2)c1 | 21%
COc1ccc2c(NN=Cc3ccc(N(C)C)cc3)ccnc2c1 | 100% (active)
CCCc1cn2c3c(cc(C(=O)N[C@@H](Cc4ccccc4)[C@H](O)CNC4CCCCC4)cc13)N(C)S(=O)(=O)CC2 | 98% (active)
Cc1cccc2[nH]c(-c3cccc(-c4cccc(NC(=O)CNC(=O)c5ccc(O)cc5)c4)c3)nc12 | 49%
NC1CCN(CCNCc2cccc(-c3ccc(-c4nc5ccc(F)cc5[nH]4)cc3)c2)C1 (stereo not given) | 4%
OC1CCCN(Cc2cccc(-c3ccc(-c4nc5ccc(C(F)(F)F)cc5[nH]4)cc3)c2)C1 (stereo not given) | 91% (active)
COc1ccc(CNC2Cc3ccccc3C2)cc1-c1ccc(S(=O)(=O)NCCN2CCCC2)cc1 | 61% (active)
OC(CNCc1ccccc1Oc1ccccc1)c1cc(Br)cs1 (stereo not given) | 79% (active)
CNc1nc(NN=Cc2cc3c(cc2[N+](=O)[O-])OCO3)nc(Nc2cccc(C(F)(F)F)c2)n1 | 60% (active)
Cc1cc(CNCC(CCNc2cc(=O)c3ccccc3[nH]2)NCc2cc(Br)cc(Br)c2)oc1C (stereo not given) | 85% (active)
CCc1cn2c3c(cc(C(=O)N[C@@H](Cc4ccccc4)[C@H](O)CNC4CCC4)cc13)N(C)S(=O)(=O)CC2 | 98% (active)
O=C(Nc1ccc(C(F)(F)F)cc1)c1ccc(S(=O)(=O)NC2CCN(Cc3ccccc3)C2)cc1 (stereo not given) | 5%

From PubChem BioAssay
